A selection: hits, their analogues and other compounds. The true share with any hit is near 4.2%.
Ec RNAP inh: E. coli RNAP inhibitors, biochemical; inhibition, %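 (tested at 10 µM)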; DNA-directed RNA polymerase subunit beta (Escherichia coli (strain K12)), P0A8V2; AID 559, 2006; hit rate 0.2% among 62,000; E. coli RNA polymerase, fluorescence transcription assay; in the data active means inhibition above about 20%;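 further: 0% = enzyme without compound and 100% = no enzyme blank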
CD11b adhes inh: inhibitors of CD11b/CD18 adhesion to fibrinogen, primary screen, K562 cells, luminescence; Integrin beta-2 (Homo sapiens) + Integrin alpha-M (Homo sapiens), P05107+P11215; ATPlite luminescence; Mn2+ added to activate the integrin; inhibition, % at 10 µM; hit rate 0.54% among 93,000; AID 1497, 2009;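 active means primary inhibition of 50% or more at 10 µM, then 40% or more on retest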
Mac1 fbg enh: enhancers of CD11b/CD18 adhesion to fibrinogen, primary screen, K562 cells, luminescence. Integrin beta-2 (Homo sapiens) + Integrin alpha-M (Homo sapiens), P05107+P11215. ATPlite luminescence. activation, % at 10 µM. hit rate 0.07% among 93,000;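 active means 10 µM primary screen giving 50% or more activity, confirmed by 40% or more on retest at that dose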
PTK2B oligo ant: antagonists of Pyk2 self-association, primary screen, Q293 cells, FERM NanoBiT luminescence, HTS. Protein-tyrosine kinase 2-beta (Homo sapiens), Q14289. hits give low values. z-score (the deposit names both 25 µM and 10 µM). hit rate 0.83% among 99,000. AID 1347419, 2020;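 active means Z-score of -3 or lower, scaled per plate to the spread of control and sample wells; inactive means z-score above -3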;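 further: negative z-score means lost luminescence so less FERM oligomerization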
Cav3 T inh: Cav3.2 calcium influx blockers – cell-based, Fluo-4 calcium fluorescence, FDSS, MLSMR library, primary screen | Cav3.2-expressing cells; hits give low values | B-score at 10 µM | Voltage-dependent T-type calcium channel subunit alpha-1H (Homo sapiens), O95180 | hit rate 4% among 100,000;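 active means single-dose well whose peak fluorescence ratio is a statistical outlier from its plate by either plate-standardised score or position-corrected B-score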
The depositor's hits bear a star.

What do the screens show for `O=C(Cc1ccccc1)NCCSCc1ccc(Cl)cc1`?
PTK2B oligo ant: -0.49; Cav3 T inh: -4.37*

What do the screens show for `O=[N+]([O-])c1ccc(NCCNS(=O)(=O)c2ccccc2)c(C(F)(F)F)c1`?
PTK2B oligo ant: -0.07; Cav3 T inh: -4.86*

How did COc1cc(-c2c(C#N)c(N)nc3c2CCCC3)cc(OC)c1OC do in these assays?
Ec RNAP inh: 10.1; PTK2B oligo ant: 0.1; Cav3 T inh: -0.713

How did Cc1ccc(Cn2nnnc2CN2CCC(c3nc4ccc(Cl)cc4[nH]3)CC2)cc1 do in these assays?
CD11b adhes inh: -33.6; Mac1 fbg enh: -2.1; PTK2B oligo ant: -1.83; Cav3 T inh: -5.72*

Results for CCC(Sc1nnnn1-c1ccccc1)C(=O)Nc1nc2ccccc2s1 (configuration not stated) ?
Ec RNAP inh: 8.9; PTK2B oligo ant: -2.15; Cav3 T inh: -6.7*

What do the screens show for `COC(=O)C1=C(N)N(c2ccccc2C(F)(F)F)C2=C(C(=O)CCC2)C1c1ccc2c(c1)OCO2` (configuration not stated)?
CD11b adhes inh: 8.8; Mac1 fbg enh: -0.8; PTK2B oligo ant: -4.31*; Cav3 T inh: 0.369

How did NC(=O)CC(NC(=O)Cc1ccc(Br)cc1)c1ccc(NCCc2ccccc2F)c([N+](=O)[O-])c1 (configuration not stated) do in these assays?
Cav3 T inh: 0.696

How did CC(=O)Cn1c(N2CCC(Cc3ccccc3)CC2)nc2c1c(=O)[nH]c(=O)n2C do in these assays?
CD11b adhes inh: -6.5; Mac1 fbg enh: -0.6; PTK2B oligo ant: 0.1; Cav3 T inh: 1.58

Results for CC(=O)Nc1nnc(-c2ccc3c(c2)CCCC3)o1 ?
Ec RNAP inh: 4.8; CD11b adhes inh: 0.3; Mac1 fbg enh: -0.7

Results for Cc1cccc(Cn2c(N3CCc4ccccc4C3)nc3c2c(=O)[nH]c(=O)n3C)c1 ?
CD11b adhes inh: -17.1; Mac1 fbg enh: 38.3; PTK2B oligo ant: -0.43; Cav3 T inh: 0.232

What do the screens show for `COc1ccccc1NC(=O)Cc1noc(CSc2cc(C)c3ccccc3n2)n1`?
Ec RNAP inh: 0.9; CD11b adhes inh: 12.4; Mac1 fbg enh: 2.9; PTK2B oligo ant: -0.15; Cav3 T inh: -6.95*

Results for CCOc1ccc2nc(NC(=O)c3ccc(S(=O)(=O)N4CCOCC4)cc3)sc2c1 ?
Ec RNAP inh: 4.3; PTK2B oligo ant: 0.75

How did Cc1oc2c(CN(C)C)c(O)ccc2c(=O)c1-c1cscn1 do in these assays?
Ec RNAP inh: -3.6; CD11b adhes inh: -7.8; Mac1 fbg enh: -2.9; PTK2B oligo ant: 1.15; Cav3 T inh: 0.797

How did O=C(Nc1ccc(S(=O)(=O)N2CCOCC2)cc1)c1ccc(Cl)cc1 do in these assays?
Ec RNAP inh: 3.1; Cav3 T inh: -0.683

Results for Cc1sc2nc(C(C)Nc3ccccc3N3CCOCC3)[nH]c(=O)c2c1C (configuration not stated) ?
Ec RNAP inh: 6.3; CD11b adhes inh: 0.0; Mac1 fbg enh: 39.3; PTK2B oligo ant: -0.54; Cav3 T inh: -2.37

What do the screens show for `CC(C)NC(=O)c1onc(CSc2ccc(Cl)cc2)c1C(=O)NC(C)C`?
Cav3 T inh: -3.67

Results for CN(Cc1ccccc1)c1nc2c(c(=O)[nH]c(=O)n2C)n1CCOc1ccccc1 ?
Ec RNAP inh: -1.4; CD11b adhes inh: -2.7; Mac1 fbg enh: 0.1; PTK2B oligo ant: -0.83; Cav3 T inh: -4.82*

How did O=C(Nc1nccs1)[C@@H]1CC=C[C@@H]2CCN(Cc3ccccc3)C(=O)[C@@H]21 do in these assays?
Cav3 T inh: -0.48

What do the screens show for `Cc1ccc(N=Nc2c(=O)[nH]n3c(C)cc(C)nc23)cc1`?
PTK2B oligo ant: -3.81*; Cav3 T inh: 1.25

How did O=S(=O)(NCCSc1ccc(Cl)cc1)c1ccc2c(c1)OCCO2 do in these assays?
Ec RNAP inh: 9.3; CD11b adhes inh: 69.7; Mac1 fbg enh: -3.4; PTK2B oligo ant: -1.41; Cav3 T inh: -8.69*

How did CCn1c(COc2cccc(C)c2)nc2ccccc21 do in these assays?
PTK2B oligo ant: 1.11; Cav3 T inh: -3.99*

How did CSc1nc2ccccc2n1Cc1c(Cl)cccc1Cl do in these assays?
CD11b adhes inh: 15.9; Mac1 fbg enh: -1.3; PTK2B oligo ant: -0.18; Cav3 T inh: -3.74

What do the screens show for `Cc1ccc2[nH]c3c(N4CCN(Cc5ccccc5)CC4)ncnc3c2c1`?
Ec RNAP inh: 11.5; CD11b adhes inh: 84.3; Mac1 fbg enh: -2.2; PTK2B oligo ant: -1.83; Cav3 T inh: -3.91

How did CC12COC3(C(N)=O)CC1CCC32C (configuration not stated) do in these assays?
CD11b adhes inh: -12.5; Mac1 fbg enh: 17.6

How did CCOC(=O)c1ccc(N2C(=O)c3n[nH]c(C)c3C2c2ccc(OC)cc2)cc1 (configuration not stated) do in these assays?
Ec RNAP inh: 0.7; CD11b adhes inh: 50.5; Mac1 fbg enh: 0.6; PTK2B oligo ant: -2.76; Cav3 T inh: -0.169

How did COc1ccc2c(c1)C1(Nc3ccccc3-c3nc4ccccc4n31)C(=O)N2C (configuration not stated) do in these assays?
Ec RNAP inh: 10.6; PTK2B oligo ant: -3.14*; Cav3 T inh: 0.238

How did CCn1c(=O)c(C(=O)CN2CCCc3ccccc32)c(N)n(Cc2ccccc2)c1=O do in these assays?
Ec RNAP inh: 8.2; CD11b adhes inh: -16.5; Mac1 fbg enh: -2.4; PTK2B oligo ant: -0.24; Cav3 T inh: -6.14*

How did CCOC(=O)c1c(C)[nH]c(C(=O)COC(=O)C(C)N2C(=O)C3CCCCC3C2=O)c1C (configuration not stated) do in these assays?
PTK2B oligo ant: -1.69; Cav3 T inh: -3.22*

What do the screens show for `CC1CCCCC1NC(=O)COC(=O)c1ccc(N(C)C)cc1` (configuration not stated)?
CD11b adhes inh: 3.9; Mac1 fbg enh: -3.9; PTK2B oligo ant: -3.14*; Cav3 T inh: 0.341

Results for O=[N+]([O-])c1ccc(C(=Nc2cccc3ccccc23)N2CCOCC2)cc1 ?
PTK2B oligo ant: -3.53*

How did CCO[C@H]1OC(C(=O)O)=C[C@@H](c2ccc3c(c2)OCO3)[C@@H]1CCCO do in these assays?
Cav3 T inh: 0.297

Results for COC(=O)C1=C(C)NC2=C(C(=O)CC(C)(C)C2)C1c1cn(Cc2ccc(Br)cc2)nc1-c1ccccc1 (configuration not stated) ?
CD11b adhes inh: 14.7; Mac1 fbg enh: 0.4; PTK2B oligo ant: -3.26*; Cav3 T inh: -4.73*

What do the screens show for `CCCC1(c2ccccc2)NC(=O)N(CC(=O)c2[nH]c(C)c(C(=O)OCC)c2C)C1=O` (configuration not stated)?
Ec RNAP inh: 1.0; CD11b adhes inh: 4.8; Mac1 fbg enh: 0.5; PTK2B oligo ant: -1.81; Cav3 T inh: -5.59*

Screening results (PubChem)
